Where a chain is given by its changes, count along the chain named.
Key:
Assay in all cases: PBM; 200 nM protein, PBS
Conditions in all cases: dsDNA, one strand shown
NKX2-4 [1] = biological target: T1, NKX2-4 (Homo sapiens, UniProt Q9H2Z4 175-261, P217L)
T1 sequence: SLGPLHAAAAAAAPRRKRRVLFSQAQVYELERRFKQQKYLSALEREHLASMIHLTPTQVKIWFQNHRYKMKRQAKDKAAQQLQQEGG

NKX2-4 [2] = biological target: T2, NKX2-4 (Homo sapiens, UniProt Q9H2Z4 175-261, T231S)
T2 sequence: T1 sequence with L43P, T57S

PRRX1 [3] = biological target: PRRX1 (Homo sapiens, UniProt P54821 80-166, F113S)
NKX2-4 [4] = biological target: T3, NKX2-4 (Homo sapiens, UniProt Q9H2Z4 175-261)
T3 sequence: T1 sequence with L43P

NKX2-4 [5] = biological target: T4, NKX2-4 (Homo sapiens, UniProt Q9H2Z4 175-261, R246Q)
T4 sequence: T1 sequence with L43P, R72Q

PRRX1 [6] = biological target: PRRX1 (Homo sapiens, UniProt P54821 80-166)
NKX2-6 [7] = biological target: T5, NKX2-6 (Homo sapiens, UniProt A6NCS4 118-204)
T5 sequence: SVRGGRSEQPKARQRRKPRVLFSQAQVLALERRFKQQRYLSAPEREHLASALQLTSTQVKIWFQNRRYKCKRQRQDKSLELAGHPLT

NKX2-6 [8] = biological target: T6, NKX2-6 (Homo sapiens, UniProt A6NCS4 118-204, F151L)
T6 sequence: T5 sequence with F34L

NKX2-6 [9] = biological target: T7, NKX2-6 (Homo sapiens, UniProt A6NCS4 118-204, R150C)
T7 sequence: T5 sequence with R33C

Chain of PRRX1 (Homo sapiens, UniProt P54821 80-166, F113S) (P54821 80-166 F113S): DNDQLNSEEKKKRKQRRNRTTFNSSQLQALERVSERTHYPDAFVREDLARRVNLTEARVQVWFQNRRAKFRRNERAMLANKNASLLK
Chain of PRRX1 (Homo sapiens, UniProt P54821 80-166) (P54821 80-166): as the sequence (P54821 80-166 F113S) above, with S34F counted along it

| Sequence | binding signal (NKX2-4 [1]) | binding signal (NKX2-4 [2]) | binding signal (PRRX1 [3]) | binding signal (NKX2-4 [4]) | binding signal (NKX2-4 [5]) | binding signal (PRRX1 [6]) | binding signal (NKX2-6 [7]) | binding signal (NKX2-6 [8]) | binding signal (NKX2-6 [9]) |
| --- | --- | --- | --- | --- | --- | --- | --- | --- | --- |
| CGAGCTAG | 9.46 upbm affinity estimate (log intensity, higher = more binding, comparable within an allelic series) | 9.32 upbm affinity estimate (log intensity, higher = more binding, comparable within an allelic series) | 9.63 upbm affinity estimate (log intensity, higher = more binding, comparable within an allelic series) | 9.31 upbm affinity estimate (log intensity, higher = more binding, comparable within an allelic series) | 9.21 upbm affinity estimate (log intensity, higher = more binding, comparable within an allelic series) | 9.54 upbm affinity estimate (log intensity, higher = more binding, comparable within an allelic series) | – | – | – |
| AGAAGCCG | 9.64 upbm affinity estimate (log intensity, higher = more binding, comparable within an allelic series) | 9.7 upbm affinity estimate (log intensity, higher = more binding, comparable within an allelic series) | – | 9.69 upbm affinity estimate (log intensity, higher = more binding, comparable within an allelic series) | 9.62 upbm affinity estimate (log intensity, higher = more binding, comparable within an allelic series) | – | 9.29 upbm affinity estimate (log intensity, higher = more binding, comparable within an allelic series) | 9.27 upbm affinity estimate (log intensity, higher = more binding, comparable within an allelic series) | – |
| CACGCCGC | 9.39 upbm affinity estimate (log intensity, higher = more binding, comparable within an allelic series) | 9.34 upbm affinity estimate (log intensity, higher = more binding, comparable within an allelic series) | – | 9.42 upbm affinity estimate (log intensity, higher = more binding, comparable within an allelic series) | 9.48 upbm affinity estimate (log intensity, higher = more binding, comparable within an allelic series) | – | 9.52 upbm affinity estimate (log intensity, higher = more binding, comparable within an allelic series) | 9.29 upbm affinity estimate (log intensity, higher = more binding, comparable within an allelic series) | 9.39 upbm affinity estimate (log intensity, higher = more binding, comparable within an allelic series) |
| GTGAAGGA | 11.6 upbm affinity estimate (log intensity, higher = more binding, comparable within an allelic series) | 12 upbm affinity estimate (log intensity, higher = more binding, comparable within an allelic series) | – | 11.5 upbm affinity estimate (log intensity, higher = more binding, comparable within an allelic series) | 11.6 upbm affinity estimate (log intensity, higher = more binding, comparable within an allelic series) | – | – | – | – |
| GAGTGTCC | 11.9 upbm affinity estimate (log intensity, higher = more binding, comparable within an allelic series) | 12.2 upbm affinity estimate (log intensity, higher = more binding, comparable within an allelic series) | – | 11.8 upbm affinity estimate (log intensity, higher = more binding, comparable within an allelic series) | 12.2 upbm affinity estimate (log intensity, higher = more binding, comparable within an allelic series) | – | – | – | – |
| CAAGTGCA | 12.1 upbm affinity estimate (log intensity, higher = more binding, comparable within an allelic series) | 12.5 upbm affinity estimate (log intensity, higher = more binding, comparable within an allelic series) | – | 12 upbm affinity estimate (log intensity, higher = more binding, comparable within an allelic series) | 12.7 upbm affinity estimate (log intensity, higher = more binding, comparable within an allelic series) | – | – | – | 11.4 upbm affinity estimate (log intensity, higher = more binding, comparable within an allelic series) |
| GTACTCAA | 12.6 upbm affinity estimate (log intensity, higher = more binding, comparable within an allelic series) | 13 upbm affinity estimate (log intensity, higher = more binding, comparable within an allelic series) | – | 12.5 upbm affinity estimate (log intensity, higher = more binding, comparable within an allelic series) | 13.1 upbm affinity estimate (log intensity, higher = more binding, comparable within an allelic series) | – | – | – | – |
| ACTTAGCT | 11.7 upbm affinity estimate (log intensity, higher = more binding, comparable within an allelic series) | 11.8 upbm affinity estimate (log intensity, higher = more binding, comparable within an allelic series) | – | 11.5 upbm affinity estimate (log intensity, higher = more binding, comparable within an allelic series) | 11.9 upbm affinity estimate (log intensity, higher = more binding, comparable within an allelic series) | – | – | – | – |
| GGTCGCCA | 9.68 upbm affinity estimate (log intensity, higher = more binding, comparable within an allelic series) | 9.67 upbm affinity estimate (log intensity, higher = more binding, comparable within an allelic series) | – | 9.7 upbm affinity estimate (log intensity, higher = more binding, comparable within an allelic series) | 9.8 upbm affinity estimate (log intensity, higher = more binding, comparable within an allelic series) | – | – | – | – |
| CCCGGCCC | 9.77 upbm affinity estimate (log intensity, higher = more binding, comparable within an allelic series) | 9.78 upbm affinity estimate (log intensity, higher = more binding, comparable within an allelic series) | – | 9.81 upbm affinity estimate (log intensity, higher = more binding, comparable within an allelic series) | 9.84 upbm affinity estimate (log intensity, higher = more binding, comparable within an allelic series) | – | – | – | – |
| CCTGCGCG | 9.34 upbm affinity estimate (log intensity, higher = more binding, comparable within an allelic series) | 9.28 upbm affinity estimate (log intensity, higher = more binding, comparable within an allelic series) | – | 9.35 upbm affinity estimate (log intensity, higher = more binding, comparable within an allelic series) | 9.37 upbm affinity estimate (log intensity, higher = more binding, comparable within an allelic series) | – | – | – | – |
| ACGGCCCG | 9.61 upbm affinity estimate (log intensity, higher = more binding, comparable within an allelic series) | 9.59 upbm affinity estimate (log intensity, higher = more binding, comparable within an allelic series) | – | 9.62 upbm affinity estimate (log intensity, higher = more binding, comparable within an allelic series) | 9.64 upbm affinity estimate (log intensity, higher = more binding, comparable within an allelic series) | – | – | – | – |
| CAACCGTC | 9.81 upbm affinity estimate (log intensity, higher = more binding, comparable within an allelic series) | 9.78 upbm affinity estimate (log intensity, higher = more binding, comparable within an allelic series) | – | 9.8 upbm affinity estimate (log intensity, higher = more binding, comparable within an allelic series) | 9.85 upbm affinity estimate (log intensity, higher = more binding, comparable within an allelic series) | – | – | – | – |
| TCCACTAA | 11.6 upbm affinity estimate (log intensity, higher = more binding, comparable within an allelic series) | 11.7 upbm affinity estimate (log intensity, higher = more binding, comparable within an allelic series) | – | 11.5 upbm affinity estimate (log intensity, higher = more binding, comparable within an allelic series) | 11.7 upbm affinity estimate (log intensity, higher = more binding, comparable within an allelic series) | – | – | – | – |
